Activity calls are given as the source filed them. The call rests on the fitted dose curve; in most records, active means well fitted curve in the direction sought with a large enough effect in the repeat runs; inconclusive means weak or mixed curves; inactive means flat fitted curve, though single readings scatter.

The assay is described as follows: qHTS assay to test for compound auto fluorescence at 590 nm (red) in HepG2 cell free culture (AID 720684). The note with it: cell-free medium autofluorescence, red 540/590 nm; series mostly up to 91.3 µM. The text has this:
U.S. Tox21 Program National Center for Advancing Translational Sciences [NCATS] NIH Chemical Genomics Center [NCGC] U.S. Environmental Protection Agency [EPA] National Institutes of Environmental Health Sciences [NIEHS] National Toxicology Program [NTP] U.S. Food and Drug Administration [FDA] Tox21 Assay Overview: Compound auto fluorescence often interferes with screening of the compound library against various biological targets and signaling pathways. Some of these compounds may have fluorophoric properties. Such properties may interfere with the assay outputs resulting in false positives and/or negatives. To decrease such complications and ensure the compound activities are relevant in terms of biological response, the Tox21 10K compound library was screened for auto fluorescence. From the fluorophores used as reporter signals in our screening assays, the auto fluorescence equivalencies of compounds against three fluorophores have been evaluated: Triamterene, Fluorescein and Rose Bengal sodium for blue, green and red fluorescence, respectively. The fluorescence intensities were measured using Excitation/Emission wavelengths at 405/460nm, 485/535nm and 540/590nm for blue, green and red labels, respectively. This assay includes the red fluorescence data.
Tox21 Assay Protocol Summary: 5 uL of culture medium (MEM containing 10% FBS) per well was dispensed into black wall/clear bottom 1536-well plates using a Multidrop Combi Dispenser (ThermoFisher Scientific, Waltham, MA). After 23 nL compound or DMSO vehicle was transferred into assay plate by a pintool work station (Kalypsys, San Diego, CA), fluorescence intensities in the assay plates were measured by an Envision (PerkinElmer, Shelton, CT) plate reader using three labels for measuring blue, green and red fluorescence at […] 460, 535 and 590nm respectively.
In the case of `CC(=O)CC(C)(C)O`, the molecule was classed as inactive.

Turning to `CC(=O)OCc1ccccc1`, the result was inactive.

With `CCCCOC(=O)c1ccc(N)cc1`, the call was inactive.

With `C[Si]1(C)O[Si](C)(C)O[Si](C)(C)O[Si](C)(C)O1`, the molecule was classed as inactive.

Consider `CC(=O)c1ccc(O)cc1`, for which the call was inactive.

For the molecule `CCNC(=S)NCC`, the molecule was called inactive.

As for `CSc1ccc(Cl)cc1`, the call was inactive.

With `CC(=O)OC1CC(C)OC(C)O1` (stereo not given), the molecule was classed as inactive.

On to `CC(C)(C)c1cc(Cc2cc(C(C)(C)C)c(O)c(C(C)(C)C)c2)cc(C(C)(C)C)c1O`, for which the molecule was called inactive.

Take `CC(CCO)CC(C)(C)C` (stereo not given): the outcome was inactive.

As for `C=CC(=O)OCCC(=O)O`, the molecule was called inactive.

Take `NCCCCCCN`: the result was inactive.

Regarding `NCCNCCN`, the call was inactive.

With `CCOCCOCCOCCO`, the result was inactive.

Consider `CCCCCCO`, for which the molecule was classed as inactive.

On to `NCCN1CCNCC1`, for which the call was inactive.

Turning to `OCc1cccc(Oc2ccccc2)c1`, the call was inactive.

Turning to `O=S(=O)(O)c1ccc(N=Nc2c(O)ccc3cc(S(=O)(=O)O)ccc23)cc1`, the outcome was inactive.

With `CCCCCCCCCCN`, the molecule was called inactive.

On to `CC(C)=CCl`, for which the result was inactive.

Regarding `Cc1ccc([N+](=O)[O-])cc1S(=O)(=O)O`, the outcome was inactive.

With `CC(C)CCCCCCCOC(=O)CCCCC(=O)OCCCCCCCC(C)C`, the outcome was inactive.

For `CN(C)c1ccc(O)c2c1C[C@H]1C[C@H]3[C@H](N(C)C)C(=O)C(C(N)=O)=C(O)[C@@]3(O)C(=O)C1=C2O`, the call was inactive.

With `O=C(O)c1cc2ccccc2cc1O`, the result was inactive.

For `CCO[Si](CCC#N)(OCC)OCC`, the call was inactive.

For the molecule `CCOC(=O)c1ccc(N)cc1`, the result was inactive.

With `Nc1ccc(Cl)c(N)c1`, the molecule was called inactive.

`N#Cc1ccccc1`: the result was inactive.

In the case of `CC(C)CC(C)O` (stereo not given), the molecule was called inactive.

In the case of `C=C(C)CNCC`, the molecule was called inactive.

On to `CN(C)c1ccc(Cc2ccc(N(C)C)cc2)cc1`, for which the molecule was called inactive.

For the molecule `CC1(C)S[C@@H]2[C@H](NC(=O)COc3ccccc3)C(=O)N2[C@H]1C(=O)O`, the outcome was inactive.

Regarding `Nc1nc(N)nc(-c2ccccc2)n1`, the outcome was inactive.

In the case of `CC(C)(C#N)c1cc(Cn2cncn2)cc(C(C)(C)C#N)c1`, the result was inactive.

Take `CC(O)CC(C)(C)O` (stereo not given): the molecule was called inactive.

In the case of `CCCCCCC=O`, the molecule was called inactive.

Consider `COCCCN`, for which the outcome was inactive.

As for `CCO[Si](CCCN)(OCC)OCC`, the call was inactive.

For the molecule `OCc1ccccc1`, the molecule was classed as inactive.

Regarding `O=c1[nH]cnc2[nH]ncc12`, the result was inactive.

The values are drawn from PubChem BioAssay (Tox21).
